# Most compounds without a hit are left out; they make up all but 1.8% or so of the library.
# NOD2-RIPK2 inh: NOD2-RIPK2 binding disruptors in cells, primary screen, fluorescence, CHO cells, BLA complementation; Receptor-interacting serine/threonine-protein kinase 2 (Homo sapiens), O43353; 360,000 compounds, 0.38% hits; AID 624267, 2012; inhibition, % at 4.98 µM; CCF4 ratio; in the data active means inhibition above about 21%
# Mcl1 Bid PPI: Mcl-1/Bid binding inhibitors, primary screen, biochemical, TR-FRET, 1536-well; Induced myeloid leukemia cell differentiation protein Mcl-1 (Homo sapiens), Q07820; AID 1021, 2008; TR-FRET Mcl-1/Bid-Dy647 peptide binding; inhibition, % at 21.7 µM; 220,000 compounds, 0.97% hits;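 active means compounds that cut the binding signal by more than half at the single screening dose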;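 further: His-tagged Mcl-1 with europium anti-His antibody binding Bid BH3 peptide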
# TLR9-MyD88 inh: inhibitors of TLR9-MyD88 association in cells, primary screen, cell-based, CHO, BLA complementation, fluorescence; Toll-like receptor 9 (Homo sapiens) + Myeloid differentiation primary response protein …; CCF4 FRET ratio; inhibition, % at 4.98 µM; 340,000 compounds, 0.21% hits; AID 504734, 2011;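 active means inhibition above the mean over all tested compounds plus 3 SD, cut at about 21% in these data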
# TLR4-MyD88 BLA: inhibitors of TLR4-MyD88 association in cells, primary screen, cell-based, HeLa CL3-4, BLA complementation, FRET ratio; Toll-like receptor 4 (Homo sapiens) + Myeloid differentiation primary response protein …; HeLa CL3-4 TLR4/MyD88 BLA complementation; inhibition, % at 8.4 µM; 200,000 compounds, 0.18% hits; in the data active means inhibition above about 25%
# Bim-Mcl-1: inhibitors of Bim peptide binding to Mcl-1, primary screen, biochemical, bead-based flow cytometry, multiplex; Bim peptide-Mcl-1 binding; inhibition, % at 10 µM; 190,000 compounds, 0.1% hits; AID 1009, 2008; in the data active means inhibition above about 40%
# Mcl1-Noxa inh: Mcl-1/Noxa binding inhibitors, primary screen, biochemical, TR-FRET, 1536-well; Induced myeloid leukemia cell differentiation protein Mcl-1 (Homo sapiens), Q07820; TR-FRET Mcl-1/Noxa peptide binding, 2 h; inhibition, % at 21.7 µM; 220,000 compounds, 1.5% hits;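 active means compounds that cut the protein-peptide binding signal by more than 50% relative to plate controls in a single-dose test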;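 further: His-tagged Mcl-1 with rhodamine Noxa BH3 peptide and terbium anti-His antibody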
# A number is an active result; . = inactive; / = no result shown.
SMILES,NOD2-RIPK2 inh,Mcl1 Bid PPI,TLR9-MyD88 inh,TLR4-MyD88 BLA,Bim-Mcl-1,Mcl1-Noxa inh
O=C(Nc1ccc2c(c1)OCCO2)C(C1CC1)n1c(=O)c(-c2ccco2)nc2ccccc21 (stereo not drawn),.,/,/,/,/,/
COc1ccc(S(=O)(=O)NC(=O)C2(C)CCN2C(=O)CCc2ccc(Cl)cc2Cl)cc1 (stereo not drawn),.,/,/,/,/,/
O=C1ON=C(c2ccccc2)/C1=C/c1ccc(O)cc1,.,/,.,/,/,/
O=C(N/N=C/c1cccnc1)c1ccc(CN2c3cccc4cccc(c34)S2(=O)=O)cc1,.,.,.,.,.,66
Cc1nn(-c2ccccc2)c(C)c1NC(=O)COc1ccc2ccccc2c1,49,.,.,.,.,.
COCC(C)NCc1ccc(OC)c(Br)c1 (stereo not drawn),.,.,.,.,.,.
CC1(C)CC(=O)C2=C(C1)OC(N)=C(C#N)C2c1cccc(OC(=O)c2ccco2)c1 (stereo not drawn),.,97,.,.,.,.
Cc1ccc(C2C(C(=O)c3cc4ccccc4o3)=C(O)C(=O)N2CCN2CCOCC2)o1 (stereo not drawn),.,51,.,.,.,.
CC1=C(C(=O)N2CCCCCC2)CC(CC(=O)NCCCCc2ccccc2)C(=O)N1Cc1ccccc1 (stereo not drawn),.,/,/,/,/,/
CC1(c2nnc(Cc3ccccc3)o2)CC(c2ccccc2[N+](=O)[O-])=NO1 (stereo not drawn),.,/,.,/,/,/
CCN(CC)c1ccc(Nc2nc(N3CCOCC3)c3ccccc3n2)cc1,.,.,.,.,.,54
COc1ccc2nc(-n3c(O)c(C4=c5ccccc5=NC4=O)[nH]c3=S)sc2c1,.,99,.,.,.,92
O=C(Cc1cccs1)Nc1nc(-c2cccnc2)cs1,.,.,.,/,/,72
C=CCn1c(SCC(=O)Nc2sccc2C(N)=O)nc2sc(C)c(C)c2c1=O,.,52,.,.,.,.
Cc1cc(C(=O)Nc2sc(C)c(C)c2C#N)no1,.,.,.,.,.,.
CC(N=Cc1cc([N+](=O)[O-])ccc1O)c1ccccc1 (stereo not drawn),.,.,.,.,.,.
Nc1ncnc2c1cnn2C1CCCCC1,.,.,.,/,/,.
CSc1nc2ncc3c(n2n1)CC(C)(C)CC3=O,.,.,/,.,.,.
CCN(CC)Cc1cc2[nH]c3c4ccc(Cl)cc4ncc3c2cc1OC,.,.,.,/,/,63
O=C(NCCO)Nc1ccc2nc(-c3ccco3)c(-c3ccco3)nc2c1,/,.,/,.,.,106
Cc1cc(S(=O)(=O)ON2C(=O)c3ccccc3C2=O)ccc1F,.,/,.,/,/,/
COc1ccc(CCNC(=O)Cn2nnc(C(=O)Nc3cccc(C)c3C)c2N)cc1OC,.,/,.,/,/,/
Clc1ccccc1CN1CCC(Cc2ccccc2)CC1,.,54,.,.,.,.
O=C(NNC(=O)c1ccc(O)cc1O)c1ccc(Cl)cc1,.,56,.,.,.,.
Cc1cccc(CNC(=O)c2ccc(NC(=O)C3=CSCCO3)cc2)c1,.,/,.,/,/,/
SMILES,NOD2-RIPK2 inh,Mcl1 Bid PPI,TLR9-MyD88 inh,TLR4-MyD88 BLA,Bim-Mcl-1,Mcl1-Noxa inh
O=C(COC(=O)c1cccc2c1C(=O)c1ccccc1C2=O)NC1CCCCC1,.,.,.,.,.,.
NNc1nc(-c2ccccc2)cs1,.,83,.,.,.,.
CC1=C(C(=O)N(C(C)C)C(C)C)CC(CC(=O)NCc2cccs2)C(=O)N1CCC1=CCCCC1 (stereo not drawn),.,/,/,/,/,/
CC1(C)CC(=O)C2=C(C1)OC(N)=C(C#N)C2c1cc2c(cc1[N+](=O)[O-])OCO2 (stereo not drawn),.,.,.,.,.,.
COc1cc(CN(C(C)=O)c2ccccc2C(=O)O)ccc1[N+](=O)[O-],.,/,.,/,/,/
COc1ccc(C(=O)Nc2cccc(-c3cc4ccccc4oc3=O)c2)cc1[N+](=O)[O-],.,87,.,.,.,56

# High-throughput results as filed in PubChem.
